Assay results reported in ChEMBL document CHEMBL3988442, “University of Dundee, Small-Polar-MMV Screening Library” (2021).
For some assays here: Results with a measured potency or affinity are listed apart.

Key:
Set-up in all cases: scale not given: direction of the effect not stated beside the values
[1] = target: Protein translocase subunit SecA (Escherichia coli (strain K12)) (UniProt P10408); experiment: Assay to Identify E. coli SecA ATPase Inhibitors; type: functional; settings: 30 µM
[2] = target: T1, Ubiquitin-activating enzyme e1, putative (Leishmania donovani (strain BPK282A1)) (UniProt E9BSI1); experiment: Leishmania donovani Ubiquitin Activating Enzyme (LdE1); type: functional; settings: 30 µM
T1 sequence (whole entry): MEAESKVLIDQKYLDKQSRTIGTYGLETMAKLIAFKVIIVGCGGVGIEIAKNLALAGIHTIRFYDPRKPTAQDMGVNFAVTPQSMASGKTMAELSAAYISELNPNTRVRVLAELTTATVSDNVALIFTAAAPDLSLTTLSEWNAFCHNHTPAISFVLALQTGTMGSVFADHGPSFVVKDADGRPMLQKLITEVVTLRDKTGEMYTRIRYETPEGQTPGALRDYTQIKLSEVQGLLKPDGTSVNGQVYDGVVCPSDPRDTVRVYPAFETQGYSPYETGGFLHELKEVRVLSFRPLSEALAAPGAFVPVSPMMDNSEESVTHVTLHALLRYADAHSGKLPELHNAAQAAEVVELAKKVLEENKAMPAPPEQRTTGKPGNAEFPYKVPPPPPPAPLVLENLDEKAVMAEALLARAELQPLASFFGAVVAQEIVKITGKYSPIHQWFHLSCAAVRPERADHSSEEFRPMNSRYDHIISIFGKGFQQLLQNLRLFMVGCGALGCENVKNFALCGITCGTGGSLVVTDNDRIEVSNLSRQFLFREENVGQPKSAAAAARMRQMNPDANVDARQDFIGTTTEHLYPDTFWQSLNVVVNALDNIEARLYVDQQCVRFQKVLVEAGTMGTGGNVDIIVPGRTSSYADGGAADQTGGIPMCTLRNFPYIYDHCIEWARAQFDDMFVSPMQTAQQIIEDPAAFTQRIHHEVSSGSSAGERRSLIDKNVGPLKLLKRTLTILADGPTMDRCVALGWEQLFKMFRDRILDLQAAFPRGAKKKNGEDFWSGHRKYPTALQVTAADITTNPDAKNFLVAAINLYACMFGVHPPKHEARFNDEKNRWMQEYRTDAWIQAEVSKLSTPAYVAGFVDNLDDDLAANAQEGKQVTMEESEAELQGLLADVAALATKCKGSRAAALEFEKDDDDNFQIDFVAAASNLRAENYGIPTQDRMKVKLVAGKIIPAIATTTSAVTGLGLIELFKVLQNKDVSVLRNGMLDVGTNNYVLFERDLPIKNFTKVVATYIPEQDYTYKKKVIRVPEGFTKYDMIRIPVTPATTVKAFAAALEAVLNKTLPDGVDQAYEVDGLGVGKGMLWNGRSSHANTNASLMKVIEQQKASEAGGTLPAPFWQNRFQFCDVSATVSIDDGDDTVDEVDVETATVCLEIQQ

[3] = target: Sialic acid-binding Ig-like lectin 9 (Homo sapiens) (UniProt Q9Y336); experiment: Hs-Siglec9 ALPHAscreen SOP 20170721; settings: 10 µM
Sequence of Sialic acid-binding Ig-like lectin 9 (Homo sapiens) (Q9Y336 whole entry): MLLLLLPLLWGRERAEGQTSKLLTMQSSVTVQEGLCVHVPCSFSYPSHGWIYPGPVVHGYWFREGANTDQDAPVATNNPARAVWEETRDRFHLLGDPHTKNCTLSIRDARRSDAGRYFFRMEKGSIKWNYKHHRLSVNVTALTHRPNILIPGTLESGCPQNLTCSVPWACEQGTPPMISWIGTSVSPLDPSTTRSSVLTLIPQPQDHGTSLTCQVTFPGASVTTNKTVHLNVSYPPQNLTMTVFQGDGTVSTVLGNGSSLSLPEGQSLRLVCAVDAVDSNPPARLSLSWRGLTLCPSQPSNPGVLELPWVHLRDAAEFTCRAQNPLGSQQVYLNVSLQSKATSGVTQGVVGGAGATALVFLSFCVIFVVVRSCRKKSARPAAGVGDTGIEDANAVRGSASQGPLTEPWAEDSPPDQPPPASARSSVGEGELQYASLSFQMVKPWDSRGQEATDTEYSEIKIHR

Trypanosoma cruzi = experiment: Trypanosoma cruzi phosphomannomutase and mannose-1-phosphate guanylyltransferase assay; type: functional; settings: 10 µM
[4] = target: T2, Arginase-2, mitochondrial (Homo sapiens) (UniProt P78540); experiment: in vitro enzyme assay to detect the production of urea directly proportional to the activity of Arginase II; type: functional; settings: 33.3 µM; note: in the data most compounds retested in dose-response had high values
T2 sequence (whole entry): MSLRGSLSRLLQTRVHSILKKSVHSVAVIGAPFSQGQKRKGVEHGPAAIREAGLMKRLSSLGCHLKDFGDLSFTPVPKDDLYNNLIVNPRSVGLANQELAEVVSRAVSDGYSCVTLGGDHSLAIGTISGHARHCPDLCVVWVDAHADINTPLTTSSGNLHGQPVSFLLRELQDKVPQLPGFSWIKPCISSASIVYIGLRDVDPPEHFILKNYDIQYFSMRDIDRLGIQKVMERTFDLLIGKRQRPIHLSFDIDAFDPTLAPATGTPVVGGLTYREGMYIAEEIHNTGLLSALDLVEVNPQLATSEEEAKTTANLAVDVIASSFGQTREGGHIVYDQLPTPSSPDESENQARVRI

[5] = target: T3, Proteasome subunit beta (Trypanosoma cruzi) (UniProt O96673); experiment: Trypanosoma cruzi proteasome chymotrypsin-like activity (TcProtChymo) assay.; note: in the data most compounds retested in dose-response had high values; type: functional; settings: 9.37 µM
T3 sequence (whole entry): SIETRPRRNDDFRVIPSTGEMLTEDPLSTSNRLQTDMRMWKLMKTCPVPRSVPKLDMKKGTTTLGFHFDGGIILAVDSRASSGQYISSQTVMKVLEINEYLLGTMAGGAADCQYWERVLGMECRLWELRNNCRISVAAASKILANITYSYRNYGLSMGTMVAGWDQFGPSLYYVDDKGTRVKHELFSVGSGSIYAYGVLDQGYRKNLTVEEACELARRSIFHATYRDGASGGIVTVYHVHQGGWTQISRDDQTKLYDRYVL

Homo sapiens = organism: Homo sapiens; experiment: To identify inhibition of the IFN signalling (Jak-Stat) pathway via expression of an eGFP reporter gene under the control of an IFN-stimulated response element (ISRE) containing MxA promoter.; type: functional; settings: 30 µM
[6] = target: T4, Tyrosyl-tRNA synthetase, putative (Trypanosoma cruzi (strain CL Brener)) (UniProt Q4DSP6); experiment: Trypanosoma cruzi tyrosyl tRNA synthetase (TcYRS) _High Tyrosine SOP; type: functional; settings: 30 µM; note: in the data most compounds retested in dose-response had high values
T4 sequence (whole entry): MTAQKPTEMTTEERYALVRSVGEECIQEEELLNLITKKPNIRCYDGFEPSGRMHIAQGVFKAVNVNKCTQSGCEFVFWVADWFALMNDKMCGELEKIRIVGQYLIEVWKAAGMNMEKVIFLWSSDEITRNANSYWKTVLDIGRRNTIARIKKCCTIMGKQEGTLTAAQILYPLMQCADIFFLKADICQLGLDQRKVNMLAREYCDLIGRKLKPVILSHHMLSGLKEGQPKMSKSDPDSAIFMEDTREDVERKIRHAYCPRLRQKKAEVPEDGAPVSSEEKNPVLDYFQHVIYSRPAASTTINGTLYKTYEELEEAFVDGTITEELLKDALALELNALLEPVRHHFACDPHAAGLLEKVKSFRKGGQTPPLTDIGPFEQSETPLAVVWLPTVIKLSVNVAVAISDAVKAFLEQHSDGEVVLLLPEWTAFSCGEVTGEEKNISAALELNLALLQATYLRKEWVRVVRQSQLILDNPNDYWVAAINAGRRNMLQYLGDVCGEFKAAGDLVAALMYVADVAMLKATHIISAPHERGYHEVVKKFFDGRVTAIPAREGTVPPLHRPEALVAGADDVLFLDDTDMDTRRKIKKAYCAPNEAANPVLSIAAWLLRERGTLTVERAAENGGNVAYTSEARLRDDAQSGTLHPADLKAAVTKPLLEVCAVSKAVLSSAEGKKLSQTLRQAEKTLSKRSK

[7] = target: T4, Tyrosyl-tRNA synthetase, putative (Trypanosoma cruzi (strain CL Brener)); experiment: Trypanosoma cruzi tyrosyl tRNA synthetase (TcYRS) SOP; type: functional; settings: 30 µM
[8] = target: Chromo domain-containing protein 1 (Saccharomyces cerevisiae (strain ATCC 204508 / S288c) (Baker's yeast)) (UniProt P32657); experiment: ScCHD-1 Enzyme Inhibition Assay; type: functional; settings: 30 µM; note: in the data most compounds retested in dose-response had high values
Sequence of Chromo domain-containing protein 1 (Saccharomyces cerevisiae (strain ATCC 204508 / S288c) (Baker's yeast)) (P32657 whole entry, the tested form may be a part): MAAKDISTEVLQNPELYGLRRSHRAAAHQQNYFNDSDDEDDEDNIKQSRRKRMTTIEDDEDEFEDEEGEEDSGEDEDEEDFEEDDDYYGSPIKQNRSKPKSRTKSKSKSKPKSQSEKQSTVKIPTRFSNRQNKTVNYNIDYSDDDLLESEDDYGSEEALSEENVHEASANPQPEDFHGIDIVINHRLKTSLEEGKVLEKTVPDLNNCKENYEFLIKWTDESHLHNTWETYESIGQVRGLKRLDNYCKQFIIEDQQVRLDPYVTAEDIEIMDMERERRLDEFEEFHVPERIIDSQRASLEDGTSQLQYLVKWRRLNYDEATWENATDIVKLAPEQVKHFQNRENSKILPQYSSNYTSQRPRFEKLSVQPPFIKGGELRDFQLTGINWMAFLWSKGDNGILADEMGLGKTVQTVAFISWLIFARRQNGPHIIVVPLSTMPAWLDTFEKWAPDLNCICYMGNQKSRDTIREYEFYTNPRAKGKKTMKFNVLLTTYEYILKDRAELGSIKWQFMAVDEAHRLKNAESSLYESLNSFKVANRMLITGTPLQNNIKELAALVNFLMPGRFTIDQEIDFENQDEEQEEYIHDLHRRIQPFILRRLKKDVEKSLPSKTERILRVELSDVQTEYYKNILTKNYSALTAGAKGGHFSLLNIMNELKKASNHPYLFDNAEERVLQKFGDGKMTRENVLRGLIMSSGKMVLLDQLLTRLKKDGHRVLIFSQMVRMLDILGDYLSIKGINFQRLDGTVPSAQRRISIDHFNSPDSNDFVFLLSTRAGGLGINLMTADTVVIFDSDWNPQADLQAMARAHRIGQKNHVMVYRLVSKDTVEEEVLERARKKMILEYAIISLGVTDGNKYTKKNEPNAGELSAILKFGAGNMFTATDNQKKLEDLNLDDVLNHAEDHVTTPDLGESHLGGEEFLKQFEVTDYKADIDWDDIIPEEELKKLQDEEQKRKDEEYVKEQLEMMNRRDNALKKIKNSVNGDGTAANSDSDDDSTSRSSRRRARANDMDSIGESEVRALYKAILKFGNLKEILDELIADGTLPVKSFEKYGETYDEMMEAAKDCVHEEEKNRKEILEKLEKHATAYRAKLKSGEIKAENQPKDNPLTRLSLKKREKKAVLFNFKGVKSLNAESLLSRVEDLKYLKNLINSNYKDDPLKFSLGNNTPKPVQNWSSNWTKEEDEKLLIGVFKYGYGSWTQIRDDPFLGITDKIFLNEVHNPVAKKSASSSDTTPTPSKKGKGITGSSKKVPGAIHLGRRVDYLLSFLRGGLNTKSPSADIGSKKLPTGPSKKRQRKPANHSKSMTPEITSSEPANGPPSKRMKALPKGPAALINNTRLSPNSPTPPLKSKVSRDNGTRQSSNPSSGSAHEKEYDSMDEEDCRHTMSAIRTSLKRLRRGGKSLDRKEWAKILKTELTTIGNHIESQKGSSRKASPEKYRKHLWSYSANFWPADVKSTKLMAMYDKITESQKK

Sequence of Protein translocase subunit SecA (Escherichia coli (strain K12)) (P10408 whole entry): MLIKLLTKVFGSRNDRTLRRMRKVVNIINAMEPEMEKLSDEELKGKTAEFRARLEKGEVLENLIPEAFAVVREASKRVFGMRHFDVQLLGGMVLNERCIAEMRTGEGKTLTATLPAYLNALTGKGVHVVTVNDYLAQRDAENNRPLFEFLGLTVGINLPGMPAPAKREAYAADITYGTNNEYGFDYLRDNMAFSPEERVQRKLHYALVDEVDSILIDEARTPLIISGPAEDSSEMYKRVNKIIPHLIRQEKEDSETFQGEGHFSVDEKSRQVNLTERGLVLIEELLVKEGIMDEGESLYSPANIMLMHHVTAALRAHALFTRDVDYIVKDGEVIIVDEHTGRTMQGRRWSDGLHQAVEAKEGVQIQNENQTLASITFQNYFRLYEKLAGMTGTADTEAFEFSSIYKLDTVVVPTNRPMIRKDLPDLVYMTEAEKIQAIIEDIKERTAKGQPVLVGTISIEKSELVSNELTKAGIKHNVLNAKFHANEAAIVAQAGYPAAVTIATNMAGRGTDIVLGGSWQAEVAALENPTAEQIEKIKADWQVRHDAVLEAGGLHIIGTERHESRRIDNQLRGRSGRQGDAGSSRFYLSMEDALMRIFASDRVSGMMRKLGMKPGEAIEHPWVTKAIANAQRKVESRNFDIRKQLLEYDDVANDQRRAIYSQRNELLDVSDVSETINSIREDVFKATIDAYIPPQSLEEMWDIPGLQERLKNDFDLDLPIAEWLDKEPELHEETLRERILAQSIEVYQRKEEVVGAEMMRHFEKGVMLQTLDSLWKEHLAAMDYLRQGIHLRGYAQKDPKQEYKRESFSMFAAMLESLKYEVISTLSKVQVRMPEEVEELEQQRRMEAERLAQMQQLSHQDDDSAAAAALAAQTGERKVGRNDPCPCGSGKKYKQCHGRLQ

Row | Structure (SMILES) | Percent Effect [1] | Percent Effect [2] | Percent Effect [3] | Percent Effect (Trypanosoma cruzi) | Percent Effect [4] | Percent Effect [5] | Percent Effect (Homo sapiens) | Percent Effect [6] | Percent Effect [7] | Percent Effect [8]
1 | Cc1cnn(CC2CCCN2C(=O)c2ccc(OC(C)C)nc2)c1 (stereo not given) | -0.574% | -2.56% | 12.5% | 0.657% | 4.92% | -5.89% | -3.81% | -3.35% | 1.21% | 2.64%
2 | Cc1cnn(CC2CCCN2C(=O)c2ccc3nnc(C)n3c2)c1 (stereo not given) | -1.55% | -5.13% | -9.94% | 1.03% | 2.87% | 4.01% | 8.47% | -2.39% | -3.61% | -5.71%
3 | c1cnnc(N2CCCC2CNCc2nc(-c3ccsc3)no2)c1 (stereo not given) | -4.07% | -23.1% | -7.35% | 9.11% | -6.15% | 0.256% | -10.2% | 5.26% | 6.02% | -1.74%
4 | CCC(NC(=O)c1ccco1)c1ccccc1OCC(=O)N1CCCC1 (stereo not given) | -0.841% | 20.5% | -7.21% | 8.92% | -5.33% | 12.5% | 13.3% | 3.35% | 22.9% | -5.94%
5 | Cc1ccc(N2CCC3(CCCN(C(=O)c4cccnc4)C3)C2)nn1 (stereo not given) | -10.1% | 1.3% | 11% | -3.41% | 0.405% | 16.1% | 2.17% | 0.526% | -10.3% | 0.442%
6 | COc1ccc(C[C@H]2CN(C(=O)CN(C)C)CC[C@H]2OC)cc1 | -1.58% | 14.3% | 1.4% | 0.563% | 0% | -4.21% | 5.12% | -8.7% | 10% | -0.592%
7 | CC(Cn1cccn1)NC(=O)NCc1cccnc1OC1CCCC1 (stereo not given) | -2.7% | 8% | -3.26% | 4.42% | 0.887% | 8.06% | -10.3% | 0.526% | 10.3% | -8.77%
8 | CCN1CCC2(CCC(=O)N2Cc2cccc(C)n2)CC1 | -2.48% | 9.09% | -0.0986% | -0.188% | 0.457% | 2.49% | -13.7% | 7.73% | 15% | -11.3%
9 | COc1ccc(CNCc2ccnc(N3CCOCC3)c2)cc1OC | -2.27% | 33.3% | -6.8% | 5.16% | -8.61% | 10.7% | 11.3% | 6.22% | 20.5% | -7.91%
10 | CC(C)NC(=O)CC1COC2(CCN(Cc3ccccc3)CC2)C1 (stereo not given) | -1.47% | 16.9% | -1.95% | -2.25% | 2.28% | 16.2% | -3.75% | 7.73% | 10% | -5.41%
11 | N#Cc1ccccc1OCCN1CCn2c(nnc2C2CC2)C1 | 1.03% | 2.67% | -0.123% | -0.602% | -0.444% | 5.85% | -1.08% | 2.63% | 2.56% | -0.472%
12 | COc1ccc(OC)c(C2CCN(Cc3nc(C)n4ccccc34)C2)c1 (stereo not given) | -4.56% | -2.7% | 16.9% | 2.81% | 17.1% | 17.8% | 17.9% | 13.3% | 26.8% | -3.48%
13 | Cn1cc(CN2CCCN(C(=O)c3cn4ccccc4n3)CC2)cn1 | -2.59% | 25.6% | -16.8% | 4.04% | -0.41% | 20.1% | 13.6% | 3.35% | 22.9% | 15.2%
14 | CN1CC(c2ccccc2)CC12CCN(C(=O)c1ccc(F)cc1)CC2 (stereo not given) | -9.69% | 0% | 9.54% | -2.04% | 2.45% | 6.34% | 16.1% | 0.532% | 2.44% | -1.53%
15 | Cc1cc(C)n(CC2CCCN2CCc2ccncc2)n1 (stereo not given) | -5.42% | 7.69% | -18.5% | 12.5% | -2.87% | 17.1% | 5.12% | 3.35% | 20.5% | -3.37%
16 | Cc1cccc(CN2C[C@@H]3CN(C(=O)[C@H]4CCCO4)C[C@@H]3C2=O)c1 | -6.54% | 24.7% | 2.65% | 3% | -2.28% | 16.4% | 5.56% | 9.66% | 20% | -6.96%
17 | CCc1nc(CN(C)C2CCN(CCc3ccccn3)C2)no1 (stereo not given) | -0.239% | 21.3% | -5.99% | 4.02% | -3.55% | 22.8% | 12.5% | 6.84% | 15.4% | -14.1%
18 | CN(C)CC1CN(Cc2ccc3c(c2)OCO3)Cc2nccn2C1 (stereo not given) | -10.1% | -42.9% | 7.99% | 0.682% | -3.64% | 5.56% | 12.4% | 0.526% | 0% | -1.33%
19 | COCCCNc1nccc(-c2c[nH][nH]c2=O)n1 | -1.57% | 8% | -3.19% | -6.63% | -3.55% | 19.9% | 12.9% | -1.58% | 0% | -11.7%
20 | COc1ccc(C2CC(=O)Nc3c2nc2n3CCCC2)cc1O (stereo not given) | -3.09% | 2.7% | 6.46% | -2.04% | 7.34% | 22.6% | 23.4% | 1.6% | 14.6% | -3.18%
